# Screens (PubChem)
# Hits are enriched below; roughly 0.51% of the tested compounds scored in any of these assays.
# Epigenetic derep – Quantitative High-Throughput Screen for Regulators of Epigenetic Control. murine LDR cells, GFP reporter derepression, 30 h. 280,000 compounds, 0.2% hits. Potency, µM (highest dose often 53.9 µM), for the others: top-dose GFP activation, usual class: activators; also: % of control where 0% means no effect; nearly all actives have a fitted effect of over 60% in size
#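 In this reporter-derepression format, murine cells bearing a silenced integrated CMV-GFP locus incubate with test compound (30 h, 37 C), then are washed and imaged; fluorescent objects of 20–120 um count as induced cells.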
# Vif-APOBEC3G blk – qHTS for Inhibitors of Vif-A3G Interactions: qHTS | HeLa A3G-eYFP + Vif (tagged APOBEC3G with the HIV-1 protein that degrades it), YFP fluorescence, overnight | Potency, µM (series often up to 46.1 µM), for inactives: at the highest dose activity, negative = active, actives largely listed as inhibitors | 410,000 compounds, 0.076% hits | AID 602310, 2012; also: % is scaled to controls: 0 for no effect and ±100 for the full control effect; nearly all actives have a fitted effect of over 60% in size
# Target sequence (Q9HC16 whole entry, looked up): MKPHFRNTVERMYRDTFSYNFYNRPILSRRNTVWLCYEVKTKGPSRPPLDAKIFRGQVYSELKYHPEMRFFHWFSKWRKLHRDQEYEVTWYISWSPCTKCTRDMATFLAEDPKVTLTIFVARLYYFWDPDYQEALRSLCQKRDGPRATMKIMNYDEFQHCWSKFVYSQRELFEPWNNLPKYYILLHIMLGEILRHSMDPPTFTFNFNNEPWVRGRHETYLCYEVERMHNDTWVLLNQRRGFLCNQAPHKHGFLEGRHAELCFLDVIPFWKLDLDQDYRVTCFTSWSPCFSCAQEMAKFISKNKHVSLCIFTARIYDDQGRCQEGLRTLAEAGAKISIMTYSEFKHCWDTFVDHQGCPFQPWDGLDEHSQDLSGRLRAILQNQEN
#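 HeLa cells stably expressing Vif and C-terminally eYFP-tagged A3G, seeded overnight at 37 deg C, then exposed to compound by pintool overnight at 37 deg C. Rise in yellow fluorescence (Ex 488/Em 500-530, Acumen) marks blocked Vif-driven A3G degradation.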
# Vif-APOBEC3F blk – qHTS for Inhibitors of Vif-A3F Interactions: qHTS; 390,000 compounds, 0.2% hits; HeLa A3F-eYFP + Vif (tagged APOBEC3F with the HIV-1 protein that degrades it), YFP fluorescence increase; Potency, µM (highest dose often 46.1 µM), for the others: top-dose activity, negative = active; also: % of control where 0% means no effect; nearly all actives have a fitted effect of over 65% in size
#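 HeLa cells stably expressing A3F-eYFP plus Vif, plated and incubated overnight at 37 deg C, then exposed to compounds overnight at 37 deg C. Blocked degradation read as raised yellow fluorescence (Ex 488/Em 500-530).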
# PINK1 expr mod – A Quantitative High throughput Screen to Identify Chemical Modulators of PINK1 Expression; Potency, µM (highest dose often 76.6 µM), for inactives: top-dose activation (PINK1 increase), hits mostly activators; PINK1 immunofluorescence, high-content cytometry, 24 h; 410,000 compounds, 0.2% hits; active = well fitted activation curve with a large enough effect; inconclusive = small, poorly fitted or top-dose-only effect; cell line not stated here; also: % of control where 0% means no effect; nearly all actives have a fitted effect of over 65% in size
#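 Stable cell line, 250 cells/well, 12 h attachment; compounds pinned at 5 concentrations, 24 h; CCCP control. Fixed with nuclear dye, primary antibodies 12 h at 10 degrees C, secondary plus cell stain; laser-scanning cytometer read.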
# * hit, by the source's call; ? = inconclusive; . = not tested or not shown; ! = a repeat was not active; [ ] = remark or other dose. Unless noted, calls follow the shape of the dose curve; as a rule, active = well fitted curve in the direction sought with a large enough effect; inconclusive = small, poorly fitted or top-dose-only effect, or another doubt; inactive = no such curve, though single readings can be large; an effect the other way counts as inactive or inconclusive. Potency is read from the fitted curve at half-maximal effect.
SMILES,Epigenetic derep,Vif-APOBEC3G blk,Vif-APOBEC3F blk,PINK1 expr mod
CCCCn1c(=O)[nH]c2nc3cc(N)ccc3nc2c1=O,0%,11%,-12%,-1%
NC(=O)C1CCN(c2nc(C3CC3)nc3c2nnn3Cc2ccccc2)CC1,-1%,1%,-1%,7%[38.3 µM]
CCSc1nnc(NC(=O)Nc2cccc(C)c2)s1,2%,-4%,4%,13µM*
CCC1CN(CC(=O)NC(C)c2cn(C)nc2C)Cc2cc(OC)ccc2O1 (stereo unspecified),.,.,.,0%
COc1cc(Cl)c(C)cc1N1C(=O)[C@@H]2C[C@H]1CN2Cc1ccccn1,.,.,.,1%
CC(C)CSC1=NSC2=NC(=O)/C(=C\c3cccs3)C(=N)N12,-1%,-2%,-4%,45µM*
O=C1c2cccc3cccc(c23)C(=O)N1c1ccc(O)cc1,.,-3%,-1%,4%
Cc1ccc(NC(=O)CC(=O)c2ccc([N+](=O)[O-])cc2)cc1S(=O)(=O)Nc1cccc(Cl)c1,0%,1%,-1%,32µM*
CCSC(=O)N1CCN(/[N+]([O-])=N/Oc2ccc([N+](=O)[O-])cc2[N+](=O)[O-])CC1,.,-9%,.,5%
O=C(CNC(=O)c1ccccc1)NCCCSc1ccccc1,.,1%,5%,-1%
C(=N\Nc1nc(-c2cccnc2)nc2ccccc12)/c1ccccc1,0%,-11%,-4%,-1%
Cc1cccc(NC(=O)/C=C/c2ccc([N+](=O)[O-])s2)c1,7.1µM*,?,7.1µM*,-1%
CC(=O)Nc1ccccc1-c1nc(CNC(=O)c2cc(C)ccc2C)c(C)o1,.,.,.,1%
Cc1ccccc1/C=C/c1cc[n+](C)cc1,5%,2%,5%,2%
Cc1cccc(C(=O)Nc2ccccc2SCC(=O)Nc2ccc(C)c(Cl)c2)c1,1%,1%,-9%,0%
COc1ccc2c(c1)N(C)/C(=C/c1cccc[n+]1C)S2,.,13µM*,?,5µM*
O=C1/C(=C/c2cccnc2)SC(=S)N1Cc1ccco1,.,?,-6%,6%
Cn1cnnc1Sc1ccc(CN2CCOc3ccc(C4=Cc5ccccc5CC4)cc3C2)o1,.,.,.,0%
O=C1CN(C(=O)COc2cccc(F)c2)c2ccccc2N1,0%,.,.,.
COc1ccc(C2=NOC(C(=O)NCc3ccc(F)cc3)C2)cc1OC (stereo unspecified),-6%,?,-22%,2.8µM*
CCCCn1c(N)c(N(Cc2ccccc2OC)C(=O)c2ccc([N+](=O)[O-])s2)c(=O)[nH]c1=O,.,?,13µM*,-4%
CNC(=O)c1c(NC(=O)c2nc(SCc3ccc(C)cc3)ncc2Cl)sc2c1CCCC2,22µM*,-2%,-7%,1%
OCCCn1c(-c2ccccc2)csc1=Nc1ccccc1,1%,-4%,2%,1%
CCN(CC)C(=O)Cn1c(C)c(/C=C/c2cc[n+](C)cc2)c2ccccc21,.,7.9µM*,?,-2%
CCCc1nc2cccnc2n1C1CCN(C(=O)Cn2nccc2C)CC1,.,.,.,0%
SMILES,Epigenetic derep,Vif-APOBEC3G blk,Vif-APOBEC3F blk,PINK1 expr mod
O=c1oc(/C=C/c2ccc([N+](=O)[O-])s2)nc2ccccc12,.,-18%,28µM*,40µM*
Cc1nnc(NC(=O)c2sc3nc(-c4cccs4)cc(C(F)(F)F)c3c2N)s1,9%,?,7.1µM*,-1%
CCN(CC)CCC[C@H](C)Nc1c2ccc(Cl)cc2nc2ccc(OC)cc12,3.5µM*,.,.,.
Cc1cccc(CNC(=O)c2ccc(Cn3c(=O)c4cccn4c4cccnc43)cc2)c1,18µM*,0%,-27%,0%
COc1ccc(C)cc1Nc1n[n+](-c2ccccc2)c(-c2ccc(NC(C)=O)cc2)s1,.,1%,-7%,0%
COCCCNC(=S)N/N=C/c1ccc(OC)cc1,0%,3%,22µM*,-2%
COc1ccc2cc(/C=N/NC(=O)c3c(Cl)cnn3C)c(Cl)nc2c1,?,-1%,0%,?
COC(=O)c1ccc(NC(=O)Nc2ccc([N+](=O)[O-])cc2)cc1,.,-6%,-1%,35µM*
C=CCn1cc(/C=C/c2cc[n+](C)cc2)c2ccccc21,.,?,?,45µM*
CC(OC(=O)c1cccc(O)c1)C(=O)N(C)Cc1ccccc1 (stereo unspecified),.,-7%,-7%,0%
CN1/C(=C\C=C(/C#N)C(=O)Nc2ccc(Cl)cc2)C(C)(C)c2ccccc21,22µM*,7.1µM*,?,?
Cc1cnc(-n2ncc(C(=O)NCc3ccncc3)c2C(C)C)nc1-c1ccc(F)cc1,.,.,.,-1%
COc1cc(CN2CCC3(CCC(CNC(=O)c4cc(C)nn4C)O3)CC2)ccc1F (stereo unspecified),.,.,.,0%
Cc1nc2cc(NC(=O)[C@@H]3C[C@@H](Sc4ccccn4)CN3Cc3cccc(F)c3)ccc2s1,.,.,.,0%
CC(C)c1ccc(C2CC(=O)N3CN(C)CSC3=C2C#N)cc1 (stereo unspecified),-1%,2%,-12%,-1%
Oc1c(C(Nc2ccccn2)c2ccccn2)ccc2cccnc12 (stereo unspecified),3.5µM*,-22%,-11%,0%
O=C(N/N=C/c1cnc(N2CCCCC2)s1)c1ccc(C(F)(F)F)cc1,2%,-3%,0%,7.1µM*
O=[N+]([O-])c1ccc(N2CCN(Cc3ccccc3)CC2)c2c1no[n+]2[O-],.,7.9µM*,?,1%
O=C(NCC1CCCO1)c1nn2c(C(F)(F)F)cc(-c3cc(Br)cs3)nc2c1Br (stereo unspecified),.,-9%,10µM*,?
O=C1CSC(=S)N1Cc1cccnc1,2%,?,11µM*,9%
Cc1nc(SCc2nc3ccc(Cl)cc3[nH]2)c2oc3ccccc3c2n1,.,-10%,-4%,5%
CN(c1ccccc1)P(=O)(N(C)c1ccccc1)N(C)c1ccccc1,2%,0%,4%,16µM*
Cc1cccc(CNC(=O)c2cnn(-c3nccc(-c4cccs4)n3)c2C(C)C)n1,.,.,.,-1%
O=[N+]([O-])c1ccc(N2CCN(Cc3ccccc3)CC2)s1,.,0%,?,5%
Oc1c(CN2CCc3ccccc3C2)cc(Cl)c2cccnc12,4µM*,-13%,?,2%
N#CC1=C(N)C(C#N)(C#N)[C@H](c2c(F)cccc2F)[C@H]2CC3(CC=C12)OCCO3,?,13µM*,22µM*,7%[38.3 µM]
COC(=O)[C@@H]1CCCN1C(=O)c1cnn(-c2ncc3c(n2)-c2ccccc2CCC3)c1C1CC1,.,.,.,3%
